Measurements published in PubChem BioAssay (Tox21).
Where “and” joins values, the source holds several entries; their conditions need not be identical. Identical values can stand only once. Records with an inconclusive call do not appear. A call without a number means that no potency is given here. Calls of active or inactive are those of the source. The call rests on the fitted dose curve; in most records, active means well fitted cell-killing curve with a large enough effect in the repeat runs; inconclusive means weak or mixed curves, or effect the other way; inactive means no such curve, though single readings can be large or run the other way.

Test: qHTS assay to identify small molecule antagonists of the thyroid receptor (TR) signaling pathway - cell viability counter screen (AID 743064); further: nearly all actives have a fitted effect of over 50% in size
Settings: GH3.TRE-Luc viability, CellTiter-Fluor, 24 h; series mostly up to 70.3 µM
In short: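 CellTiter-Fluor readout, 30 min at 37 °C/5% CO2, following 23.5 h incubation of GH3.TRE-Luc cells with test compound and 1 nM T3 (final).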
Potency means the concentration at half of the fitted maximal effect.

SMILES | Potency
C=CC(=O)O | inactive
CN1C(CSCC(F)(F)F)Nc2cc(Cl)c(S(N)(=O)=O)cc2S1(=O)=O (stereo not given) | inactive
CC(C)(C)S | inactive
CNc1c2c(nn1C)CCCC2 | inactive
O=C(O)c1cccc(Oc2ccccc2)c1 | inactive
COc1cc(NS(=O)(=O)c2ccc(N)cc2)nc(C)n1 | inactive
O=C(NC(Cc1cc(=O)[nH]c2ccccc12)C(=O)O)c1ccc(Cl)cc1 (stereo not given) | inactive
CCCCCCCCCCCC(=O)OCC(O)CO (stereo not given) | inactive
Cc1cn([C@H]2C[C@H](F)[C@@H](CO)O2)c(=O)[nH]c1=O | inactive
CC(C)(O)CCc1ccccc1 | inactive
CC(C)CC(O)CC(C)C | inactive
Cc1ccc(N(CCO)CCO)cc1 | inactive
CCCCCCCCCCCCCCCC(=O)OCC | inactive
CC(C)(C)C1(CCc2ccc(Cl)cc2)CO1 (stereo not given) | inactive
Cc1ccc(S(=O)(=O)NC(=O)NC2CCCCC2)cc1 | inactive
O=C(O)CNC(=O)c1ccccc1I | inactive
ClC1=C(Cl)C1(Cl)Cl | inactive
OCC(CO)n1cnc(-c2ccc(F)cc2)c1-c1ccnc(Oc2ccccc2)n1 | inactive
CNC1CCCN(c2c(F)cc3c(=O)c(C(=O)O)cn(C4CC4)c3c2OC)C1 (stereo not given) | inactive
CC[C@H]1OC(=O)[C@H](C)[C@@H](O[C@H]2C[C@@](C)(OC)[C@@H](O)[C@H](C)O2)[C@H](C)[C@@H](O[C@@H]2O[C@H](C)C[C@H](N(C)C)[C@H]2O)[C@](C)(O)C[C@@H](C)CN(C)[C@H](C)[C@@H](O)[C@]1(C)O | 29.8 µM (active) and 40.5 µM (active)
